Bioassay records (PubChem BioAssay)
MITF inh = MITF inhibitors, primary screen, biochemical, AlphaScreen, human. Microphthalmia-associated transcription factor (Homo sapiens), O75030. AlphaScreen MITF homodimerization, bead proximity signal. inhibition, % at 2.6 µM. hit rate 0.91% among 650,000. AID 1259374, 2018; in the data active means inhibition above about 50%;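 further: 0% = vehicle wells with protein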
Target sequence (O75030 whole entry, looked up): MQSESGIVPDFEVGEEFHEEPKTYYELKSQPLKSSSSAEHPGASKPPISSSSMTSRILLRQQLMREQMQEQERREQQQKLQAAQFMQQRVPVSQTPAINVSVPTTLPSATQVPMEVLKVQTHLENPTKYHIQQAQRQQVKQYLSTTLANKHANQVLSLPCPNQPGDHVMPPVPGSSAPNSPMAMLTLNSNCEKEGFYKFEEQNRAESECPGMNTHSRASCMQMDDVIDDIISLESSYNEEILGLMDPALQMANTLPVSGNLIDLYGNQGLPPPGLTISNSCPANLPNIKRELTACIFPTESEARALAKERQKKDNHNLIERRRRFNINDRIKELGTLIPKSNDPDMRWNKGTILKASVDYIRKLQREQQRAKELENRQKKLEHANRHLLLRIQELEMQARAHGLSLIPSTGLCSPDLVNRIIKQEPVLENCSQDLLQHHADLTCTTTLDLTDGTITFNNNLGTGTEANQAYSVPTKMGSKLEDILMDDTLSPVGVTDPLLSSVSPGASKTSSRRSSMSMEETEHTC
FBW7 act = FBW7 E3 ligase activators, primary screen, biochemical, AlphaScreen, human | hit rate 0.13% among 650,000 | AID 1259310, 2017 | AlphaScreen FBW7–phospho-cyclin E peptide binding, activator screen | F-box/WD repeat-containing protein 7 (Homo sapiens), Q969H0 | normalized activity (activation), % at 26.1 µM; in the data active means normalized activity above about 1.9%;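 further: purified mutant Fbw7 with reduced substrate affinity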
GPR151 activ = activators of human GPR151, primary screen, cell-based, PathHunter beta-arrestin, luminescence. G-protein coupled receptor 151 (Homo sapiens), Q8TDV0. hit rate 1% among 650,000. PathHunter beta-arrestin GPR151 cells. AID 1508602, 2020. activation, % at 11.2 µM; in the data active means activation above about 4.9%;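 further: 0% = median of compound wells and 100% = cells with positive control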
TEAD-YAP inh = TEAD-YAP interaction inhibition, primary screen, TEAD-YAP interaction inhibitor project, luminescence, HEK-TIYL cells; inhibition, % at 9.12 µM; AID 1259422, 2018; hit rate 1.4% among 640,000; TEAD-Gal4/YAP UAS-luciferase luminescence; in the data active means inhibition above about 32%;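 further: 0% = median of test compound wells and 100% = reference inhibitor wells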
Active calls of the source: *. Hits are enriched below; roughly 3.4% of the tested compounds scored in any of these assays.

SMILES | MITF inh | FBW7 act | GPR151 activ | TEAD-YAP inh
COC(=O)c1cccc(NC(=O)COc2ccc(C(C)C)c(C)c2)c1 | 17 | 1 | 0 | -7
O=c1c2c3c(sc2n2cnnc2n1Cc1ccccc1)CCCC3 | 18 | 1.9* | 0 | -5
Cc1cccc(-n2ncc3c(N(CC(C)C)CC(C)C)ncnc32)c1 | 0 | 0 | 2 | -12
CCOC(=O)C1=C(C)NC(=O)NC1c1ccc(-c2ccccc2)cc1 (stereo not given) | -1 | 0 | 5 | 40*
COC(=O)C1CCN(C(=O)Cn2nc(C(=O)N3CCOCC3)cc2-c2cccs2)CC1 | 15 | 0 | 1 | 0
O=C(Nc1ccccc1NC(=O)c1ccccn1)Nc1c(F)cccc1F | 17 | -1 | 1 | -25
COc1ccc(OC)c(/C=C2/C(=O)ON=C2C)c1 | 46 | 0 | 0 | -4
c1cc(-c2ccc3cnc(Nc4ccc(-n5cnc(N6CCOCC6)n5)cc4)nc3c2)co1 | 37 | 0 | 2 | -1
Cc1ccc2c(c1)cc(CN(Cc1ccco1)C(=O)Nc1ccccc1)c1nnnn12 | -1 | 0 | 0 | -2
O=C(Nc1ccc(N2CCOCC2)cc1)c1cnccn1 | -8 | 0 | -4 | 49*
CCCNc1nc(Nc2ccnn2C)nc2c1ncn2-c1ccccc1 | 12 | 0 | 0 | -14
CN(Cc1ccccc1)C(=O)C(Cc1ccccc1)NS(=O)(=O)c1cccs1 (stereo not given) | 4 | 0 | 1 | 36*
COc1cc(Nc2nc(-c3ccc(C(N)=O)cc3)nc3c2ncn3-c2ccsc2)cc(OC)c1OC | 10 | 0 | 0 | 54*
Cc1ccc(N/C(=N/S(=O)(=O)c2ccccc2)c2ccccc2)cc1 | 9 | 0 | 1 | 44*
O=C(Nc1ccc(S(=O)(=O)NCCc2ccccc2)cc1)c1ccccc1F | -6 | 0 | 1 | 2
COc1ccc(-n2ncc3c(Nc4cc(Cl)ccc4OC)ncnc32)cc1 | 33 | 0 | 1 | 41*
Cc1[nH][nH]c(=O)c1N=Nc1ccc(C(N)=O)cc1 | -3 | 0 | -5 | -13
O=C(O)Cc1sc(NCc2ccco2)nc1-c1cccs1 | 18 | 0 | 1 | 0
CCN(CC)c1ccc(/C=C2\SC(=S)N(CCCC(=O)O)C2=O)cc1 | 24 | 0 | -1 | 92*
CCOC(=O)c1cccc(NC2C=CS(=O)(=O)C2)c1 (stereo not given) | -6 | 0 | 2 | 63*
c1ccc2oc(-c3ccc(OC4CCNCC4)cc3)cc2c1 | -4 | 0 | 2 | 68*
COc1cc(OC)c(NC(=O)NCCNc2nc(C)cc(N3CCCCC3)n2)cc1Cl | 2 | 0 | -1 | 10
COc1cccc(-c2cnn3ccc(Nc4cc(OC)c(OC)c(OC)c4)nc23)c1 | 10 | 0 | 1 | -3
COc1ccc(/C=C/c2nc3ccccc3n2C)cc1 | -7 | 0 | -11 | 98*
Oc1c(Br)cc(CN2CCOCC2)c2cccnc12 | 102* | -1 | 0 | 75*
SMILES | MITF inh | FBW7 act | GPR151 activ | TEAD-YAP inh
COc1ccc(-c2cccc(C(=O)NCc3ccc4c(c3)OCO4)c2)cc1 | -3 | 0 | 0 | 1
CC(=O)Nc1ccc(Nc2nc(Nc3ncccn3)nc3c2ncn3-c2ccsc2)cc1 | 1 | 0 | -2 | 50*
COc1ccc(/C=C2\SC(=O)N(CO)C2=O)c(OC)c1 | 15 | 0 | 2 | -11
CCn1c2ccccc2c2cc(CN3CCN(Cc4cc(OC)ccc4O)CC3)ccc21 | 62* | 0 | -1 | -18
O=C(O)c1cc(-c2ccc(/C=C3\Sc4ccccc4C3=O)o2)ccc1Cl | 19 | 0 | 0 | -2
CCOC(=O)c1sc2ncnc(N3CCN(Cc4ccccc4)CC3)c2c1C | -6 | 0 | 0 | -20
O=C1CCCC(O)=C1C(C1=C(O)CCCC1=O)c1ccc(Br)cc1 | -8 | 0 | 2 | -5
NCCC(=O)NC(c1ccc(Cl)cc1)c1nc2ccc(-c3cn[nH]c3)cc2c(=O)[nH]1 (stereo not given) | 7 | 0 | -2 | 3
COc1cc(NC(=S)NC(=O)/C=C/c2ccco2)ccc1NC(=O)c1ccco1 | 29 | 1 | 3 | 49*
CC1=NN(C(N)=S)C(=O)C1N=Nc1ccccc1O (stereo not given) | 58* | -3 | 0 | -16
O=C1C2=C(c3cc(O)ccc3O)CCCN2C(=O)CN1CCc1ccccc1 | 3 | 0 | 2 | 16
COc1ccc(/C=N/NS(=O)(=O)c2ccccc2)cc1CSc1ccccn1 | 10 | 0 | 0 | -6
O=Cc1ccc(OCc2ccc3c(c2)OCO3)c(Cl)c1 | 5 | 0 | -8 | 72*
Cc1ccc(-c2cccc3cnc(Nc4ccc(C(=O)N5CCN(C)CC5)cc4)nc23)cn1 | 35 | 0 | -1 | 55*
O=c1oc2cc(Cl)c(O)c(Cl)c2s1 | 55* | 0 | -1 | 14
CCCNC1=C(N(C(C)=O)c2cccc(F)c2)C(=O)c2ccccc2C1=O | 7 | 0 | -5 | 93*
O=C1c2c(O)cc(O)cc2O[C@H](c2ccc(O)c(O)c2)[C@H]1O | 0 | 0 | 1 | -13
O=C(N/N=C\c1ccc([N+](=O)[O-])s1)c1cncc(Br)c1 | 10 | 0 | -1 | 65*
O=C(CSc1nc2ccc([N+](=O)[O-])cc2[nH]1)Nc1ccc(F)c(F)c1 | 0 | 0 | 0 | 69*
O=C(Nc1ccc2[nH]ncc2c1)[C@@H]1CCN(C(=O)[C@H](O)COc2ccc(Br)cc2)C1 | 33 | 1 | -1 | 7
Cc1ccc2nc(C)c3c(c2c1)OC(CBr)C3 (stereo not given) | -7 | 0 | 1 | 11
Cc1nn2c(=O)/c(=C/c3ccco3)sc2nc1=O | 77* | 0 | 0 | 4
Cc1cc(C(F)F)n2ncc(C(=O)N3CCN(c4ccccn4)CC3)c2n1 | 4 | 0 | 2 | 6
COc1ccc(NC(=O)Cn2nnc(-c3ccccc3NC(=O)c3cccs3)n2)cc1 | 5 | 0 | 0 | -10
CCCNc1nc(-c2ccc(OC)nc2)nc2c1ncn2-c1ccsc1 | 7 | 1 | 1 | 51*
O=C(N/N=C/c1ccc([N+](=O)[O-])cc1)C(=O)N/N=C/c1ccc([N+](=O)[O-])cc1 | -14 | 0 | 4 | 4
Cc1ccc2nc(NC(=O)C3=COCCO3)sc2c1 | 9 | 0 | -11 | 66*
COc1ccc(CNCc2ccco2)cc1OCc1ccccc1 | 41 | 0 | -1 | -12
O=C(CSc1nc2ccc(NC(=O)C3CCCCC3)cc2s1)Nc1ccccc1F | 5 | 0 | 1 | 2
